Assay results published in PubChem BioAssay AID463173 (ICCB-Longwood Screening Facility, Harvard Medical School, 2010).
Out of some 52,000 compounds screened, about 1,700 (3.3%) were called active. The entries come from a sample that favours actives as a whole. A number with no mark means an inactive call. No stated cut-off is given here; in the data, active means survival mostly below about 52% (no sharp cut-off); inactive means mostly above about 56%.

test system: Wild type; assay: growth inhibition of S. aureus wild type versus tarO mutant, primary screen, teichoic acid synthesis inhibitors, RN4220, OD600 (AID 463173); settings: S. aureus RN4220 wild type/DeltatarO growth, OD600, 18 h, stronger effect = lower value, screened at 18.75 µg/mL (by protocol)

Row | SMILES | survival
1 | O=C(NCc1ccc(F)cc1)c1ccc2c(Cl)c3c(nc2c1)CCCC3 | 62%
2 | COc1ccc(CNC(=O)c2cc(-c3ccc(C)c(C)c3)n[nH]2)cc1 | 67%
3 | CCOc1ccc(-c2nnc(SCC(=O)NCCc3ccccc3)nc2-c2ccc(OCC)cc2)cc1 | 73%
4 | Cc1ccc(C)c(N2CCN(C(=O)CSCc3ccccc3Cl)CC2)c1 | 82%
5 | CCc1ccc(CNC(=O)CCSCc2ccccc2F)cc1 | 70%
6 | CCOc1cccc(C2Nc3ccccc3-c3cc(C)nn32)c1O (stereo unspecified) | 145%
7 | Cc1nc2nc(SCC(=O)NCc3ccccc3)nn2c(C)c1Cc1ccccc1 | 0% (active)
8 | CC(C)(C)c1ccc(S(=O)(=O)N2CCC(c3ccncc3)CC2)cc1 | 120%
9 | O=C(NCCc1ccc(Cl)cc1)C1COc2ccccc2C1 (stereo unspecified) | 88%
10 | CCn1c(CSc2ncccn2)nnc1SCC(=O)N1CCc2ccccc21 | 102%
11 | COc1cccc(-c2nnc(SCC(=O)N3c4ccccc4Sc4ccccc43)o2)c1 | 11% (active)
12 | CCS(=O)(=O)N1CC(=O)N(c2cccc(C)c2C)C(C)(C(=O)NC2CCCCC2)C1 (stereo unspecified) | 89%
13 | CCCCOc1ccc(CN2C(=O)C(=O)c3cc(C)ccc32)cc1OC | 87%
14 | CC1CN(C(=O)CCC(=O)NCc2ccccc2)c2cc(Cl)ccc2O1 (stereo unspecified) | 92%
15 | COc1ccc(-c2cc(C)no2)cc1S(=O)(=O)N1CC(C)Oc2ccccc21 (stereo unspecified) | -6% (active)
16 | Cc1cccc2cc(C#N)c(SCC(=O)NCC3CCCO3)nc12 (stereo unspecified) | 103%
17 | COc1cc(OC)cc(C(=O)Nc2ccccc2-c2nc3ccccc3s2)c1 | 41%
18 | Cc1ccc(Cl)cc1N1CCN(C(=O)c2c(C)oc3ncnc(N4CCCCC4)c23)CC1 | -6% (active)
19 | Cc1ccc(N2CCN(c3cc(C)nc4c(-c5ccc(Cl)cc5)c(C)nn34)CC2C)cc1 (stereo unspecified) | 14% (active)
20 | O=C(NCc1ccco1)c1ccc(Cn2c(SCc3ccccc3F)nc3cccnc32)cc1 | 74%
21 | CCCOc1cccc(NC(=O)c2c(-c3ccccc3Cl)noc2C)c1 | 71%

Row | SMILES | survival
22 | C/C(=N/OCC(=O)Nc1sc2c(c1C#N)CCCC2)c1cccs1 | 111%
23 | CN1C(=O)CC(=O)N(C)c2cc(S(=O)(=O)N(C)Cc3ccccc3)ccc21 | 24%
24 | COc1cc(C(=O)Nc2c(C(=O)Nc3ccccc3F)oc3ccccc23)cc(OC)c1OC | 68%
25 | Cc1cc(Br)ccc1NC(=O)C1CCN(S(=O)(=O)c2ccc(Br)s2)CC1 | 70%
26 | COc1cc(NC(=O)C2CCN(c3nc4ccccc4nc3C(F)(F)F)CC2)cc(OC)c1 | 78%
27 | COc1ccccc1N1CCN(c2ncnc3c2cnn3-c2cccc(Cl)c2)CC1 | -4% (active)
28 | COc1ccc(-c2nc3c(c(SCC(=O)Nc4ccccc4F)n2)Cc2cc(C)ccc2O3)cc1 | 80%
29 | O=c1oc2ccccc2n1CCCOc1ccccc1Cl | 0% (active)
30 | CNC(=O)c1c(NC(=O)c2ccc(S(=O)(=O)N3CCC(C)CC3)cc2)sc2c1CCC2 | 129%
31 | O=C(NCCc1ccc(Cl)cc1)c1cc2c(s1)-c1ccccc1OC2 | 105%
32 | O=C(COc1ccccc1)Nc1ccc2nc(SCCOc3ccccc3)sc2c1 | 94%
33 | CC1=C(C(=O)Nc2ccccc2)C(c2ccncc2)n2nc(SCc3ccccc3F)nc2N1 (stereo unspecified) | 106%
34 | CS(=O)(=O)c1oc(-c2ccc(F)cc2)nc1S(=O)(=O)c1ccc(Cl)cc1 | -1% (active)
35 | CC(=O)Nc1ccc(N=NN2CCCCC2)cc1 | 99%
36 | COc1cccc(Nc2nc3ccc(C)cc3nc2-n2nc(C)cc2C)c1 | 82%
37 | CCCCCn1c(C(C)NC(=O)c2ccccc2)nc2ccccc21 (stereo unspecified) | 77%
38 | Cc1ccc(NS(=O)(=O)c2ccc3[nH]c4c(c3c2)CCCCCC4)cc1C | -3% (active)
39 | Cc1ccc2nc(-c3c[nH]c4ccccc34)c(Nc3ccc(F)cc3)n2c1 | 72%
40 | Cc1nn(S(=O)(=O)c2ccc(F)cc2)c(C)c1S(=O)(=O)N1CCCCC1 | 71%
41 | COc1ccc2c(c1)-c1nc(NC(=O)c3cc(Cl)ccc3OC)sc1CC2 | 74%
42 | CCC(Oc1ccc(F)cc1)C(=O)Nc1nc2c(s1)CCCC2 (stereo unspecified) | 76%

Row | SMILES | survival
43 | Cc1c(Cl)cccc1NC(=O)C1CCN(c2ncnc3c2nc2n3CCCCC2)CC1 | 129%
44 | Cc1ccc(NC(c2nnc(-c3ccccc3)o2)c2ccccc2F)c(Cl)c1 (stereo unspecified) | 91%
45 | Cc1ccc(S(=O)(=O)N2CCN(Cc3ccccc3Cl)CC2)cc1 | 19% (active)
46 | COC(=O)c1sc2cccc(F)c2c1S(=O)(=O)N1CCN(c2ccccc2OC)CC1 | 47%
47 | Cc1nc(-c2cccc(F)c2)sc1CCNC(=O)C(=O)Nc1ccc2c(c1)OCCO2 | 68%
48 | Cc1cccc(C)c1Nc1c(-c2ccsc2)nc2cccc(C)n12 | 32%
49 | COc1ccccc1NC(=O)C1=C(C)Nc2c(C(=O)Nc3ccc(C)cc3)cnn2C1c1cccc(OC)c1OC (stereo unspecified) | 14% (active)
50 | Cc1cc(OCCn2c(C3CC(=O)N(Cc4ccc(F)cc4)C3)nc3ccccc32)ccc1Cl (stereo unspecified) | -15% (active)
51 | CCCC(O)c1nc2ccccc2n1CCCOc1ccc(Cl)cc1 (stereo unspecified) | 97%
52 | CCOc1ccc(NC(=O)c2ccc(NC(=O)N3CCSc4ncccc43)cc2)cc1 | 64%
53 | COC(=O)c1sc(-c2ccccc2)cc1NC(=O)Nc1ccc(F)cc1 | 13% (active)
54 | CCCn1c2ccccc2c2cnn(CC(=O)NCCCN3CCCCC3)c(=O)c21 | 78%
55 | CCOC(=O)C1C(=O)N(C(=O)c2cncc(Br)c2)CC1c1ccccc1 (stereo unspecified) | 112%
56 | O=C(NCCc1nc2ccccc2n1Cc1ccc(Cl)cc1Cl)c1ccco1 | 76%
57 | Cc1cc(Br)ccc1NC(=O)c1cc2c(s1)-c1ccccc1SC2 | 78%
58 | Cc1ccc(C2C=C(c3ccccc3)Nc3nc(NS(=O)(=O)c4ccccc4)nn32)cc1 (stereo unspecified) | 83%
59 | CCc1cccc(NC(=O)CN(c2ccc(C)c(C)c2)S(=O)(=O)c2ccsc2C(=O)OC)c1 | -6% (active)
60 | O=C(Nc1ccccc1)c1cccc(N2CCCC2=O)c1 | 110%
61 | COc1ccc(Nc2ncnc3c2nc2n3CCCC2)cc1Cl | 59%
